Assay [1] can be described thus: Nuclear factor erythroid 2-related factor 2/antioxidant responsive element (Nrf2/ARE) small molecule agonists: qHTS cell viability counter screen in human keratinocytes (AID 1919968; active = well fitted curve in the direction sought with a large enough effect in the repeat runs; an effect the other way counts as inactive or inconclusive; note: nearly all actives have a fitted effect of over 55% in size; note: potency is the fitted concentration of half-maximal effect). Summed up:
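Seed 1,500 KeratinoSens cells per well, then incubate 5 h at 37 C/5% CO2. Add compounds in DMSO and incubate 23 h. Add CellTiter-Fluor, wait 1 h and read fluorescence.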

The nature of assay [2]: Nuclear factor erythroid 2-related factor 2/antioxidant responsive element (Nrf2/ARE) small molecule agonists: luciferase reporter gene qHTS assay in human keratinocytes (AID 1919969). Note: nearly all actives have a fitted effect of over 35% in size.
In assay [3] the target is KiSS-1 receptor (Homo sapiens) (UniProt Q969F8). Description: Human kisspeptin (KISS1R) small molecule agonists, calcium flux assay in KISS1R-HEK293 cells (AID 1920064; active = well fitted curve in the direction sought with a large enough effect in the repeat runs; an effect the other way counts as inactive or inconclusive). Summed up: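 Cells plated and incubated 18 h; dye added, 1 h at 37 C; compounds in DMSO pinned in; signal read at 480/540 nm every second for 3 min. Each compound tested at 15 concentrations in triplicate.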
KiSS-1 receptor (Homo sapiens), sequence (Q969F8 whole entry, looked up): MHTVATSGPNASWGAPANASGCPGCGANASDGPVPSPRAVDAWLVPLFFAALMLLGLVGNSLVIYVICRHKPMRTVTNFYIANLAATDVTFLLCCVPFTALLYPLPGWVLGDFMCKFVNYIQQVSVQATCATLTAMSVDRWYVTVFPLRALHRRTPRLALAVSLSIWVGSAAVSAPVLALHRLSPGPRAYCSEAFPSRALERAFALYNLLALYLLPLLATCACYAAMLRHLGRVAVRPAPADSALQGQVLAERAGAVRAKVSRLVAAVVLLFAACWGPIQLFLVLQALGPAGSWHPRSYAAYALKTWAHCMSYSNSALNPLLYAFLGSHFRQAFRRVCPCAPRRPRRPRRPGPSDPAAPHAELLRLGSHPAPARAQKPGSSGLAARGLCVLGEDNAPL

The nature of assay [4]: G protein-coupled receptor (GPCR) small molecule agonists, calcium flux assay: HEK293 wild type cell line counter screen (AID 1920065). Summed up:
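Counter-screen of the Tox21 10K library for non-specific calcium release: dye-loaded cells received compounds in DMSO and were monitored by kinetic fluorescence (480/540 nm, 3 min). Fifteen concentrations, run in triplicate.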

Assay [5] in a line: p53 small molecule agonists, cell-based qHTS assay with human liver microsomes (AID 1963577).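 Note: p53 response element beta-lactamase reporter cells with liver microsomes plus NADPH.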 The method, boiled down: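 p53RE-bla cells; 5 h settle, 37 C/5% CO2; cpd + HLM 0.5 mg/mL + NADPH 0.5 mg/mL (final); 16 h 37 C; LiveBLAzer 2 h RT dark; fluorescence readout.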
A short description of assay [6]: p53 small molecule agonists, cell-based qHTS assay with rat liver microsomes (AID 1963578). Summed up:
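Rat liver microsome activation: microsomes 0.5 mg/mL, NADPH 0.5 mg/mL final; p53RE-bla cells, 16 h 37 C; LiveBLAzer readout, 2 h RT dark.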

The nature of assay [7]: p53 small molecule agonists, cell-based qHTS assay with human liver microsomes: qHTS cell viability counter screen (AID 1963579). Note: nearly all actives have a fitted effect of over 45% in size. The method, boiled down: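 Luminescent CellTiter-Glo read-out, 30 min at room temperature, gauged cytotoxicity in p53RE-bla cells exposed 16 h at 37 C to DMSO-dissolved compounds with metabolic activation by human liver microsomes and NADPH, each 0.5 mg/mL final.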

Assay [8] in a line: p53 small molecule agonists, cell-based qHTS assay: qHTS cell viability counter screen (AID 1963581). Note: nearly all actives have a fitted effect of over 45% in size. Summed up:
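Cells: HCT-116 with p53 response element-driven beta-lactamase. Treatment: 16 h, 37 C, compounds in DMSO. Read: CellTiter-Glo luminescence after 30 min RT.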

Assay [9] can be described thus: p53 small molecule agonists, cell-based qHTS assay (AID 1963582; active = well fitted activation curve with a large enough effect in the signal ratio in the repeat runs, not every such curve was filed as active; the % refers to the signal ratio). The method, boiled down: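 Quantitative HTS in p53RE-bla cells: after a 5 h settling period, compounds delivered in DMSO were left on cells for 16 h at 37 C, and reporter induction was measured as fluorescence following 2 h substrate loading.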
Assay [10] addresses 5-hydroxytryptamine receptor 2A (Homo sapiens) (UniProt P28223). Description: 5-hydroxytryptamine receptor 2A (HTR2A) small molecule antagonists, cell-based qHTS assay (AID 1963586). Note: nearly all actives have a fitted effect of over 45% in size. The method, boiled down: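 Antagonist-mode intracellular calcium assay: DOI (4 nM) added after 5 min compound pre-incubation at room temperature to dye-loaded HTR2A-CHO cells. Fluorescence followed for 3 min, sampled every second.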

Assay [11] has the same target. Description: 5-hydroxytryptamine receptor 2A (HTR2A) small molecule agonists, cell-based qHTS assay (AID 1963587). Note: nearly all actives have a fitted effect of over 30% in size. The method, boiled down:
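Kinetic calcium-flux fluorescence (2 min, 1 sec intervals) after compound addition in agonist mode. HTR2A-CHO cells were cultured 18 h, then dye-loaded 1 h at 37 C.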

The target in assay [12] is Muscarinic acetylcholine receptor M1 (Homo sapiens) (UniProt P11229). Kind of assay: Cholinergic receptor muscarinic 1 (CHRM1) small molecule antagonists, cell-based qHTS assay (AID 1963588). Note: nearly all actives have a fitted effect of over 40% in size. The method, boiled down:
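CHRM1-CHO calcium-flux assay, antagonist mode. Cells were seeded 18 h, dye-loaded 1 h at 37 C and given compound for 5 min at RT, then acetylcholine was added at 50nM. FDSS fluorescence was read 3 min; 15 concentrations, three runs.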

The target is the same in assay [13]. Kind of assay: Cholinergic receptor muscarinic 1 (CHRM1) small molecule agonists, cell-based qHTS assay (AID 1963589). Note: nearly all actives have a fitted effect of over 35% in size. The method, boiled down:
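Agonist-mode qHTS in CHO cells stably carrying human muscarinic M1. Intracellular calcium is tracked by fluorescence every second after compound transfer; each compound runs at 15 concentrations in three independent runs.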

A short description of assay [14]: cAMP Responsive Elements (CRE) small molecule agonists, cell-based qHTS assay (AID 1963590). The method, boiled down: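 Agonist mode qHTS in CRE-bla HEK 293T cells: compounds dosed from DMSO for 3 h at 37 C/5% CO2, followed by LiveBLAzer B/G FRET substrate for 2 h at room temperature.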
A short description of assay [15]: cAMP Responsive Elements (CRE) small molecule antagonists, cell-based qHTS assay (AID 1963591; active = well fitted inhibition curve with a large enough effect in the signal ratio in the repeat runs, not every such curve was filed as active; the % refers to the signal ratio). Summed up: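 Antagonist mode: test compounds are co-incubated with the adenylyl cyclase activator NKH477 (0.25 uM final) on CRE-bla HEK293T cells for 3 h at 37 °C, followed by LiveBLAzer substrate loading.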
Assay [16] has as its target Beta-2 adrenergic receptor (Homo sapiens) (UniProt P07550). Kind of assay: Adrenergic beta2 receptor (ADRB2) small molecule antagonists, cell-based qHTS assay (AID 1963592). Note: series mostly up to about 92 µM; nearly all actives have a fitted effect of over 50% in size. The method, boiled down: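 Cells (CHO, stable ADRB2 overexpression) incubated 18-20hr at 37C; compounds added from DMSO; agonist mix (1nM isoproterenol, 100uM IBMX, 25uM Ro-20-1724) added; 0.5hr RT; d2-cAMP and anti-cAMP-cryptate added; 1hr RT; 665/615 nm read.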

For assay [17] the target is unchanged. Kind of assay: Adrenergic beta2 receptor (ADRB2) small molecule agonists, cell-based qHTS assay (AID 1963593).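 Note: CHO cells stably overexpressing human ADRB2.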 The method, boiled down:
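CHO cells stably over-expressing ADRB2 were plated overnight at 37C, then dosed with compounds plus a stimulation mix containing 100uM IBMX and 25uM Ro-20-1724 for 0.5hr at room temperature. cAMP was measured by HTRF competition, 1hr.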

Assay [18] concerns the target D(2) dopamine receptor (Homo sapiens) (UniProt P14416). Description: Dopamine D2 receptor (DRD2) small molecule agonists, cell-based qHTS assay (AID 1963594). Note: nearly all actives have a fitted effect of over 35% in size. The method, boiled down:
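cAMP accumulation in DRD2-HEK293 cells measured by HTRF after 1 h detection; compounds added 10 min before NKH477 (200nM […]) forskolin-analogue stimulation, 30 min at room temperature, with Ro20-1724 present at 0.1 mM final.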

A short description of assay [19]: p53 small molecule agonists, cell-based qHTS assay with rat liver microsomes: qHTS cell viability counter screen (AID 1963580). Note: nearly all actives have a fitted effect of over 45% in size. The method, boiled down:
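Intracellular ATP, by CellTiter-Glo luminescence, defines viability. HCT-116 p53RE-bla cells, 4,000 per well, were compound-treated in the presence of rat liver microsomes and NADPH for 16 h at 37 C.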

Assay [20] deals with D(2) dopamine receptor (Homo sapiens) (UniProt P14416). Description: Dopamine D2 receptor (DRD2) small molecule antagonists, cell-based qHTS assay (AID 1963595; active = well fitted inhibition curve with a large enough effect in the signal ratio in the repeat runs, with a control signal flat; the % refers to the signal ratio). The method, boiled down: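 HEK293 cells stably expressing DRD2 were preincubated with 0.1 mM Ro20-1724, then with compound for 10 min at room temperature. Cells were stimulated with 200 nM NKH477 plus 12 nM quinpirole for 30 min, and cAMP was read by HTRF.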
D(2) dopamine receptor (Homo sapiens), sequence (P14416 whole entry, looked up): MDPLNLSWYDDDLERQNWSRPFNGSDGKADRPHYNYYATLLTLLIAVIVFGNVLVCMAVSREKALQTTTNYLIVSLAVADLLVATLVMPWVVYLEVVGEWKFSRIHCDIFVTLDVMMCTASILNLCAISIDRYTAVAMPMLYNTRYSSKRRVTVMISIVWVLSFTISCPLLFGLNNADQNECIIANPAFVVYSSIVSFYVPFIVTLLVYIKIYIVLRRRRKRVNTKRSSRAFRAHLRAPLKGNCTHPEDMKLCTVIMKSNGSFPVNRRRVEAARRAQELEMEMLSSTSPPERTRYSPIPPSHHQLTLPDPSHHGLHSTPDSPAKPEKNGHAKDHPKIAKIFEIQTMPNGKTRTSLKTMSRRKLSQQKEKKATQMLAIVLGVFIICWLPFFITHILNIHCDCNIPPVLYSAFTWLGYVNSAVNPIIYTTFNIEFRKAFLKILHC

Each structure is given as a SMILES string. Inconclusive results are not listed. Calls of active or inactive are those of the source. Unless noted, calls come from the whole dose curve.

Muscarinic acetylcholine receptor M1 (Homo sapiens), sequence (P11229 whole entry, looked up): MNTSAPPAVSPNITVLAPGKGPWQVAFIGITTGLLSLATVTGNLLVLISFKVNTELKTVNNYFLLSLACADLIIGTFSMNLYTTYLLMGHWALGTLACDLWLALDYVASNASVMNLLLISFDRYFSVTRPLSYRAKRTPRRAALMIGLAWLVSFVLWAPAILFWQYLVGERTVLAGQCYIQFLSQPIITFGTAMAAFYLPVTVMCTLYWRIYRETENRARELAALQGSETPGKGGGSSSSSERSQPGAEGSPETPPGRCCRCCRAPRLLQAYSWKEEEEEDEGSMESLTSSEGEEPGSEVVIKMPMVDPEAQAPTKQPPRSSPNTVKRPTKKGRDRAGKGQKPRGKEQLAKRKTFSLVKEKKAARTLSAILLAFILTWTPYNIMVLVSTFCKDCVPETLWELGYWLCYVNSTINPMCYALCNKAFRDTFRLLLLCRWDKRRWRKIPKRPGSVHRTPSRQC
5-hydroxytryptamine receptor 2A (Homo sapiens), sequence (P28223 whole entry, looked up): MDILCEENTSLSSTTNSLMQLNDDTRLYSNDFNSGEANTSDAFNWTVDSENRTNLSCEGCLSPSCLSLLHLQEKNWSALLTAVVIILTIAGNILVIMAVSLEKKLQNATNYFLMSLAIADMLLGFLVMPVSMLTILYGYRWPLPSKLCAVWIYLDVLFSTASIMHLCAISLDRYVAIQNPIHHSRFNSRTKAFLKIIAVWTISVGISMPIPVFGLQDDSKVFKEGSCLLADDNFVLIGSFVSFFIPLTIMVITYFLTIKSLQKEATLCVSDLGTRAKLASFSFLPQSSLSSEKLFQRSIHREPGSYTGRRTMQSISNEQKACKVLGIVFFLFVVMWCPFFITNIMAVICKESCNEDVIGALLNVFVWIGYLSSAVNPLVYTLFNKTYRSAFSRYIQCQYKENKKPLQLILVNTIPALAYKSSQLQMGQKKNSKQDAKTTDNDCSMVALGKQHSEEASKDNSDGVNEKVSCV
Beta-2 adrenergic receptor (Homo sapiens), sequence (P07550 whole entry, looked up): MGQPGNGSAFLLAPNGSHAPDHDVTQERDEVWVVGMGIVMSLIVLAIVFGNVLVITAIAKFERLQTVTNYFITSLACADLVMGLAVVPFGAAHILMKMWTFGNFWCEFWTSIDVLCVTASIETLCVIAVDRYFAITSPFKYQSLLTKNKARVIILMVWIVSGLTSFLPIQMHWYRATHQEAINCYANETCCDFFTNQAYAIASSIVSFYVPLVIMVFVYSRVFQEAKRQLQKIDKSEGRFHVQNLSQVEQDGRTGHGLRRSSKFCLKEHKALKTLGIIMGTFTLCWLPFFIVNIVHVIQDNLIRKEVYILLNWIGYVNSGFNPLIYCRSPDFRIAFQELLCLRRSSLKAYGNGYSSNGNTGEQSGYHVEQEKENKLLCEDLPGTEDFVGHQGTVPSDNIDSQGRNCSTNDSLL

Consider `COc1cc(C(=O)NCc2ccc(OCCN(C)C)cc2)cc(OC)c1OC`, for which the Potency result in [1], in assay [2], in assay [3], in assay [4], in [5] and in [6] was “inactive” in each case. Besides, the Potency result in assay [7], in assay [8], in assay [9], in [10], in [11] and in [12] was “inactive” each time. Also, the Potency entry in assay [13], in assay [14], in [15], in assay [16], in [17] and in assay [18] was “inactive” throughout.

Take `C=CCS(=O)(=O)O`: the Potency result in assay [1], in assay [2], in [3], in [4], in assay [5] and in assay [6] was “inactive” throughout. For the same compound, the Potency result in [7], in [19], in assay [8], in [9], in [10] and in assay [12] was “inactive” throughout. Besides, the Potency result in assay [13], in assay [14], in assay [15], in assay [16], in assay [17] and in assay [18] was “inactive” throughout. The Potency entry in assay [20] was “inactive”.

Take `CC1CCC(C(C)(C)S)C(=O)C1` (stereo not drawn): the Potency entry in [1], in [2], in assay [3], in [4], in [5] and in assay [6] was “inactive” in each case. The Potency entry in assay [7], in [8], in assay [9], in assay [10], in [11] and in assay [12] was “inactive” in each case. Also, the Potency entry in [13], in assay [14], in [15], in assay [16], in assay [18] and in [20] was “inactive” throughout.

`CN1C(CCl)Nc2cc(Cl)c(S(N)(=O)=O)cc2S1(=O)=O` (stereo not drawn): the Potency entry in [1], in assay [2], in assay [4], in assay [5], in assay [6] and in assay [7] was “inactive” throughout. Also, the Potency entry in assay [19], in assay [8], in [9], in assay [10], in assay [11] and in [12] was “inactive” each time. The Potency result in assay [13], in [14], in [16], in [18] and in assay [20] was “inactive” throughout.

On to `CC(C)NC(=O)c1ccccc1N`, for which the Potency result in assay [1], in [2], in [3], in assay [6], in assay [7] and in assay [19] was “inactive” in each case. Further, the Potency entry in assay [8], in assay [9], in assay [10], in [11], in assay [13] and in [15] was “inactive” in each case. The Potency entry in [18] and in assay [20] was “inactive” each time.

For the compound `O=S1(=O)OC(c2ccc(O)cc2)(c2ccc(O)cc2)c2ccccc21`, in [1], the Potency is 24.3 µM (active). For the same compound, the Potency result in assay [2], in [3], in [4], in [7], in assay [19] and in assay [10] was “inactive” each time. Moreover, the Potency entry in assay [11], in assay [12], in assay [13], in assay [14], in assay [15] and in assay [16] was “inactive” each time. Also, the Potency entry in assay [17], in assay [18] and in [20] was “inactive” in each case.

For the compound `Nc1ccc2cc3ccccc3cc2c1`, the Potency result in assay [1], in [2], in [3], in assay [4], in assay [7] and in [19] was “inactive” in each case. Further, the Potency entry in [8], in assay [10], in assay [11], in assay [12], in assay [13] and in assay [16] was “inactive” throughout. For the same compound, the Potency entry in [17], in assay [18] and in assay [20] was “inactive” each time.

As for `CC(=O)[C@H]1CC[C@H]2[C@@H]3CCC4=CC(=O)CC[C@]4(C)[C@H]3CC[C@]12C`, the Potency result in assay [1], in [2], in assay [3], in assay [4], in [5] and in assay [7] was “inactive” throughout. The Potency result in assay [19], in assay [8], in assay [16], in [18] and in assay [20] was “inactive” throughout.
